# The campaign covered roughly 220,000 compounds. About 910 (0.41%) were called active.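 The calls were made as follows: active = primary inhibition above the hit cutoff, then over 50% inhibition at one or more dose response concentrations (cut at about 23% in these data, passing the limit was not always enough); inconclusive = conflicting primary data, or primary hits not chosen for dose response; inactive = low primary inhibition, or under 50% at every dose.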 The sample as a whole holds a higher share of actives than the screen did. Potency and affinity values are given separately.
# Target: Aminopeptidase N (Plasmodium falciparum (isolate 3D7)) (UniProt O96935)
# Sequence (O96935 whole entry, looked up): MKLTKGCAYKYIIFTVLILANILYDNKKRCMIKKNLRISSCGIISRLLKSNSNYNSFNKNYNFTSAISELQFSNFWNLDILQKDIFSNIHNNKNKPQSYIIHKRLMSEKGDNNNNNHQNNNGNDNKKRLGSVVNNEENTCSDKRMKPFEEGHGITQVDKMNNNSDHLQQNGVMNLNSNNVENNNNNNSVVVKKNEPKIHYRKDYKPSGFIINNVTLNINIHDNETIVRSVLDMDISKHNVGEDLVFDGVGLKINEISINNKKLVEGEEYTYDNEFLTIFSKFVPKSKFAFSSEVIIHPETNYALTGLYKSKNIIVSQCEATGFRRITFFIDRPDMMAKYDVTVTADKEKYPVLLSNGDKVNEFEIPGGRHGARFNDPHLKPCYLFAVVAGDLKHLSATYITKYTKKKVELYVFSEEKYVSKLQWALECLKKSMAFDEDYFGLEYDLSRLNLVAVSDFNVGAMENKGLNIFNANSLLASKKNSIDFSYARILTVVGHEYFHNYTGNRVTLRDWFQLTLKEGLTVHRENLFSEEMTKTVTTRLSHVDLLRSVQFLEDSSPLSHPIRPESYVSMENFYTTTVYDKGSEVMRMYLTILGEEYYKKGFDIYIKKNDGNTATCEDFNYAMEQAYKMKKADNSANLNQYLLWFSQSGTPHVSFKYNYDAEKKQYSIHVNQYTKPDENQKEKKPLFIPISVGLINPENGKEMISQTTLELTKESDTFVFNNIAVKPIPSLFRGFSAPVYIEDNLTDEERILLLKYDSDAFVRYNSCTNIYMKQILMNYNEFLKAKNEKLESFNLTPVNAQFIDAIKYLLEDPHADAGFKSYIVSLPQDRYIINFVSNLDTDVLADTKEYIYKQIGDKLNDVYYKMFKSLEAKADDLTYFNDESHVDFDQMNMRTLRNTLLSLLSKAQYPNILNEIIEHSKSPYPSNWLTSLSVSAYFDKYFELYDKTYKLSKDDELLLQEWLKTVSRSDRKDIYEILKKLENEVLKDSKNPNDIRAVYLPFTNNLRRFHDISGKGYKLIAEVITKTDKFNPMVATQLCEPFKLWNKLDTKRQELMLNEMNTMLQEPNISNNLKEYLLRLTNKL
# Test: malaria alanyl aminopeptidase activity blockers – biochemical, fluorogenic H-Leu-NHMec substrate, 1536-well (AID 1445);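 also: plate controls were DMSO full reaction for no effect and no enzyme background for full effect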
# Conditions: recombinant M1AAP, H-Leu-NHMec fluorogenic kinetic assay; at 30 µM, hits give high values unless noted
row,Compound,inhibition
1,NC1=NC(=O)/C(=C\c2ccco2)S1,9.69% (inactive)
2,O=C1NCCN(Cc2cccc(Oc3ccccc3)c2)C1CC(=O)N1CCCCO1 (centres undefined),1.7% (inactive)
3,O=C(Cn1cc(C(F)(F)F)cc(Cl)c1=O)Nc1cc(S(=O)(=O)N2CCOCC2)ccc1Cl,7.22% (inactive)
4,CCC(=O)N1CCN(C(=O)CC)C1c1ccccc1,1.3% (inactive)
5,Cc1ccc(N2C(=O)[C@@H]3C(C(=O)CN4C(=O)c5ccccc5C4=O)=NN[C@@H]3C2=O)c(C)c1,4.06% (inactive)
6,CC(C)CN(Cc1c(O)ccc2c3c(c(=O)oc12)CCC3)CC(C)C,34.7% (inactive)
7,CN(C)C1=NC(=O)/C(=C\c2ccccc2)S1,3.5% (inactive)
8,COc1ccc(NC(=O)c2oc3ccccc3c2NC(=O)C(C)(C)C)cc1,6.73% (inactive)
9,O=C(CNC(=S)N(CCCN1CCOCC1)Cc1cccs1)NC1CCCC1,5.27% (inactive)
10,Cc1ccc(NCc2nnc(SCC(=O)Nc3ncc(C)s3)n2CC2CCCO2)c(C)c1 (centres undefined),0.09% (inactive)
11,Cc1ccc(NC(=O)c2ccccc2NS(=O)(=O)c2ccc(F)cc2)cc1S(=O)(=O)N1CCCCC1,14.4% (inactive)
12,COc1ccc(-n2c(SCC(=O)Nc3cc(C)on3)nc3c([nH]c4ccccc43)c2=O)cc1,0.91% (inactive)
13,CC(C)Cn1c(CN2C(=O)c3ccccc3C2=O)nc2ccccc2c1=O,-3.16% (inactive)
14,COCC(=O)N(Cc1ccccc1)c1ccccn1,17.1% (inactive)
15,O=C(O)c1ccc(/C=N/NC(=O)c2cc(-c3ccc4c5c(cccc35)CC4)n[nH]2)cc1,13.5% (inactive)
16,FC(F)(F)c1ccccc1CN1CCN(C2CCCCCC2)CC1,3.5% (inactive)
17,O=C(Nn1c(Cc2ccccc2)nc2ccccc2c1=O)c1c(O)c2cccc3c2n(c1=O)CCC3,-0.5% (inactive)
18,Fc1ccc(NC(=S)NC23CN4CN(CN(C4)C2)C3)cc1,6.25% (inactive)
19,CCc1cccc(CC)c1NC(=O)COn1nnc2ccc(C(F)(F)F)cc21,-1.32% (inactive)
20,Cc1cnc(C)c(N2CCC(C(=O)NCc3cccs3)CC2)n1,3.94% (inactive)
21,CCOc1ccc(S(=O)(=O)Nc2cc(OC)ccc2OC)cc1,4.04% (inactive)
22,O=C(O)CSc1cc(C(=O)c2cc(F)ccc2O)cn2c(=O)c3c(-c4ccccc4)csc3nc12,21.3% (inactive)

row,Compound,inhibition
1,CCn1nnnc1SCC(=O)Nc1ccc(OCc2ccccc2)cc1,7.63% (inactive)
2,CCOC(=O)c1ccc(NC(=O)CSc2nc3ncccc3[nH]2)cc1,15.1% (inactive)
3,Cc1cc(C)c2[nH]c(=O)c(=O)[nH]c2c1,4.16% (inactive)
4,COc1cccc(/C=C2\SC(=S)N(C(C(=O)O)c3ccccc3)C2=O)c1OC (centres undefined),18.2% (inactive)
5,C=CCn1c(=O)c2c(nc3n2CC(C)CN3c2cccc(OC)c2)n(C)c1=O (centres undefined),26.4% (active)
6,CC1CCCCC1NC(=O)C(=O)NCC1CCCO1 (centres undefined),0.74% (inactive)
7,O=C(O)CC(NC(=O)C(c1ccccc1)c1ccccc1)c1ccc(F)cc1 (centres undefined),-1.82% (inactive)
8,CCCc1cc(=O)oc2c(CN3CCOCC3)c(O)ccc12,21.8% (inactive)
9,CC(=O)c1ccc(OCc2cc([N+](=O)[O-])cc3c2OCOC3)cc1,0.98% (inactive)
10,CCOc1ccc(C(=O)N(CN2CCCC2=O)c2ccccc2)cc1,2.27% (inactive)
11,O=C(Nc1ccccc1N1CCOCC1)c1cccnc1,-1.63% (inactive)
12,Cc1ccc(C(=O)N2CCN(S(=O)(=O)c3ccccc3)CC2)cc1,1.63% (inactive)
13,O=C(Nc1cccc(-c2cn3cccnc3n2)c1)c1ccc(Br)o1,2.48% (inactive)
14,CCSc1ncc(Cl)c(C(=O)Nc2ccccc2)n1,2.17% (inactive)
15,COc1ccc(/C=N/NC(=O)c2sc(C)nc2C)cc1,9.79% (inactive)
16,CCCCc1ccc(NC(=O)COc2ccc(C(=O)Nc3ccccc3C)cc2)cc1,-2.91% (inactive)
17,O=C(C1CCCCC1)N1CCCn2c1nc1ccccc12,26.8% (active)
18,O=C(O)C1C2C=CC(C2)C1C(=O)NCc1cccnc1 (centres undefined),2.34% (inactive)
19,Cc1cccc(NC(=O)c2ccccc2OCC(=O)c2ccc(F)cc2)c1,3.15% (inactive)
20,O=c1c2cc(Cl)ccc2nc(-c2ccccc2)n1O,3.06% (inactive)
21,COc1ccc(NC(=O)CSc2c(C)n[nH]c2C)cc1,0.25% (inactive)
22,O=C(Nc1cccc(F)c1)c1cc(S(=O)(=O)N2CCOCC2)cs1,9% (inactive)

row,Compound,inhibition
1,CC(=O)N(C(C)=O)N1C(=O)/C(=C/c2ccc(Cl)cc2)SC1=S,29.5% (inactive)
2,Cc1ccc(CSc2ncccc2C(=O)O)cc1,1.82% (inactive)
3,CCOC(Cn1c(SCc2cc(C(C)=O)ccc2OC)nc2ccccc2c1=O)OCC,2.96% (inactive)
4,CC(=O)c1ccc(Sc2ccccc2N)c([N+](=O)[O-])c1,0.73% (inactive)
5,CCOC(=O)COc1ccccc1/C=C\[N+](=O)[O-],11.9% (inactive)
6,N=c1c(C(=O)NCc2ccco2)cc2c(=O)n3ccccc3nc2n1Cc1ccccc1,11.6% (inactive)
7,O=C(CCCCn1c(=O)[nH]c2ccsc2c1=O)NCC1CCCO1 (centres undefined),-2.47% (inactive)
8,CN(C(=O)c1ccccc1NC(=O)C(F)(F)F)c1ccccc1,4.16% (inactive)
9,O=C(NN1C(=O)c2ccccc2NC1c1ccoc1)c1ccc([N+](=O)[O-])cc1 (centres undefined),4.32% (inactive)
10,O=C(CCC(=O)Nc1ccccc1)N/N=C/C=C/c1ccccc1,7.53% (inactive)
11,CC1=C(C(=O)c2ccccc2)C(c2ccc(OC(F)F)cc2)NC(=S)N1 (centres undefined),3.11% (inactive)
12,Cc1ccc(NC(=O)c2cc(-c3ccco3)on2)cc1C,3.16% (inactive)
13,O=S(=O)(Nc1cc(Sc2ncn[nH]2)c(O)c2ccccc12)c1ccccc1,13.5% (inactive)
14,CCCCn1c(C)csc1=Nc1cccnc1,4.71% (inactive)
15,CC(C)c1ccccc1NC(=O)CNCCc1ccc(C(F)(F)F)cc1,4.1% (inactive)
16,O=S(=O)(Nc1nc2ccccc2[nH]1)c1ccccc1,1.84% (inactive)
17,CCC(=O)Nc1ccc(-c2nc3ccccc3c(=O)o2)cc1,2.53% (inactive)
18,CC(C)CNS(=O)(=O)c1ccc(CCC(=O)Nc2ccc3c(c2)OCCO3)cc1,9.09% (inactive)
19,CCOC(=O)c1c(C)nc2ccc(Cl)cc2c1-c1ccccc1,5.75% (inactive)
20,CN1CCN(c2oc(/C=C/c3ccccc3)nc2C#N)CC1,16.3% (inactive)

# — PubChem BioAssay AID1445 (SRMLSC, 2008)
